In the supplement of paper PMC8975748:
Counter-ions that a name gives are not always drawn. ± gives the standard deviation of the averaged measurements.

What was measured:
[1] = tested on: Saccharomyces cerevisiae BY4741 SeMeCo community; assay: mean cell size (pixel area) (pixels); higher = larger cells; conditions: 10 µM; 24 h; SM minimal medium
Summary of the method: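 A fluorescent Saccharomyces cerevisiae BY4741 community carrying four plasmids was used, with each plasmid complementing one auxotrophy and bearing a fluorescent marker. An overnight preculture at OD600 = 1.0 was diluted to OD600 = 0.3, and 70 µl went into 384-well plates acoustically predosed with drug (final 10 µM) in SM medium for 24 h. After paraformaldehyde fixation, cells were imaged by automated confocal microscopy and analysed in Harmony, giving the mean cell pixel area per well. Each value is the average of 3 replicates. Same SeMeCo high-content imaging drug screen: Selleck FDA-approved drugs at 10 µM, 24 h in SM medium, 384-well plates, 3 replicates.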

[2] = tested on: Saccharomyces cerevisiae BY4741 SeMeCo community; assay: z-score of subpopulation abundance vs DMSO median, subpopulation auxotrophic for L; higher = larger share of this subpopulation than in DMSO controls; conditions: 10 µM; 24 h; SM minimal medium; subpopulation (auxotrophy): L
Summary of the method: (§1)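 A community of Saccharomyces cerevisiae BY4741 was built from four plasmids that each restored one auxotrophy and encoded a distinct fluorescent protein. Pre-grown overnight to OD600 1.0 and diluted to 0.3, it was dispensed at 70 µl into 384-well plates acoustically predosed with library drugs for a final 10 µM, and grown 24 h in minimal SM medium. Cells were then paraformaldehyde-fixed and imaged by automated confocal microscopy. Thresholds and autofluorescence correction came from single-auxotroph fluorescent strains, and each subpopulation's abundance was scored as a z-score relative to the vehicle-well median.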

[3] = tested on: Saccharomyces cerevisiae BY4741 SeMeCo community; assay: z-score of subpopulation abundance vs DMSO median, subpopulation auxotrophic for U; higher = larger share of this subpopulation than in DMSO controls; conditions: 10 µM; 24 h; SM minimal medium; subpopulation (auxotrophy): U
Summary of the method: as §1

[4] = tested on: Saccharomyces cerevisiae BY4741 SeMeCo community; assay: z-score of subpopulation abundance vs DMSO median, subpopulation auxotrophic for H; higher = larger share of this subpopulation than in DMSO controls; conditions: 10 µM; 24 h; SM minimal medium; subpopulation (auxotrophy): H
Summary of the method: as §1

[5] = tested on: Saccharomyces cerevisiae BY4741 SeMeCo community; assay: z-score of subpopulation abundance vs DMSO median, subpopulation auxotrophic for LM; higher = larger share of this subpopulation than in DMSO controls; conditions: 10 µM; 24 h; SM minimal medium; subpopulation (auxotrophy): LM
Summary of the method: as §1

[6] = tested on: Saccharomyces cerevisiae BY4741 SeMeCo community; assay: z-score of subpopulation abundance vs DMSO median, subpopulation auxotrophic for HM; higher = larger share of this subpopulation than in DMSO controls; conditions: 10 µM; 24 h; SM minimal medium; subpopulation (auxotrophy): HM
Summary of the method: as §1

[7] = tested on: Saccharomyces cerevisiae BY4741 SeMeCo community; assay: z-score of subpopulation abundance vs DMSO median, subpopulation auxotrophic for HU; higher = larger share of this subpopulation than in DMSO controls; conditions: 10 µM; 24 h; SM minimal medium; subpopulation (auxotrophy): HU
Summary of the method: as §1

[8] = tested on: Saccharomyces cerevisiae BY4741 SeMeCo community; assay: z-score of subpopulation abundance vs DMSO median, subpopulation auxotrophic for UM; higher = larger share of this subpopulation than in DMSO controls; conditions: 10 µM; 24 h; SM minimal medium; subpopulation (auxotrophy): UM
Summary of the method: as §1

[9] = tested on: Saccharomyces cerevisiae BY4741 SeMeCo community; assay: z-score of subpopulation abundance vs DMSO median, subpopulation auxotrophic for HL; higher = larger share of this subpopulation than in DMSO controls; conditions: 10 µM; 24 h; SM minimal medium; subpopulation (auxotrophy): HL
Summary of the method: as §1

[10] = tested on: Saccharomyces cerevisiae BY4741 SeMeCo community; assay: z-score of subpopulation abundance vs DMSO median, subpopulation auxotrophic for HLU; higher = larger share of this subpopulation than in DMSO controls; conditions: 10 µM; 24 h; SM minimal medium; subpopulation (auxotrophy): HLU
Summary of the method: as §1

[11] = tested on: Saccharomyces cerevisiae BY4741 SeMeCo community; assay: z-score of subpopulation abundance vs DMSO median, subpopulation auxotrophic for HLM; higher = larger share of this subpopulation than in DMSO controls; conditions: 10 µM; 24 h; SM minimal medium; subpopulation (auxotrophy): HLM
Summary of the method: as §1

[12] = tested on: Saccharomyces cerevisiae BY4741 SeMeCo community; assay: z-score of subpopulation abundance vs DMSO median, subpopulation auxotrophic for HUM; higher = larger share of this subpopulation than in DMSO controls; conditions: 10 µM; 24 h; SM minimal medium; subpopulation (auxotrophy): HUM
Summary of the method: as §1

[13] = tested on: Saccharomyces cerevisiae BY4741 SeMeCo community; assay: z-score of subpopulation abundance vs DMSO median, subpopulation auxotrophic for LUM; higher = larger share of this subpopulation than in DMSO controls; conditions: 10 µM; 24 h; SM minimal medium; subpopulation (auxotrophy): LUM
Summary of the method: as §1

[14] = tested on: Saccharomyces cerevisiae BY4741 SeMeCo community; assay: z-score of subpopulation abundance vs DMSO median, subpopulation auxotrophic for HLUM; higher = larger share of this subpopulation than in DMSO controls; conditions: 10 µM; 24 h; SM minimal medium; subpopulation (auxotrophy): HLUM
Summary of the method: as §1

[15] = tested on: Saccharomyces cerevisiae BY4741 SeMeCo community; assay: z-score of prototroph abundance vs DMSO median; higher = larger share of this subpopulation than in DMSO controls; conditions: 10 µM; 24 h; SM minimal medium; subpopulation (auxotrophy): Prototroph
Summary of the method: as §1

[16] = tested on: Saccharomyces cerevisiae BY4741 SeMeCo community; assay: z-score of subpopulation abundance vs DMSO median, subpopulation auxotrophic for LU; higher = larger share of this subpopulation than in DMSO controls; conditions: 10 µM; 24 h; SM minimal medium; subpopulation (auxotrophy): LU
Summary of the method: as §1

Row | SMILES | mean cell size [1] | z-score of subpopulation abundance [2] | z-score of subpopulation abundance [3] | z-score of subpopulation abundance [4] | z-score of subpopulation abundance [5] | z-score of subpopulation abundance [6] | z-score of subpopulation abundance [7] | z-score of subpopulation abundance [8] | z-score of subpopulation abundance [9] | z-score of subpopulation abundance [10] | z-score of subpopulation abundance [11] | z-score of subpopulation abundance [12] | z-score of subpopulation abundance [13] | z-score of subpopulation abundance [14] | z-score of prototroph abundance [15] | z-score of subpopulation abundance [16]
1 | C[C@H](NCc1ccc(OCc2cccc(F)c2)cc1)C(N)=O [Safinamide] | 12.47 ± 0.075 | -0.58 | 1.46 | -0.07 | 0.37 | 0.41 | 1.16 | 0.6 | 0.15 | 0.72 | 1.35 | -0.17 | 0.42 | 0.95 | – | –
2 | CC(C)[C@H](N)C(=O)OCCOCn1cnc2c(=O)nc(N)[nH]c21 [Valaciclovir HCl] | 12.3 ± 0.16 | -0.06 | 0.12 | -0.62 | -0.74 | -0.81 | 0.53 | 0.08 | -0.27 | -0.75 | – | 0.37 | -0.29 | – | 0.5 | -0.13
3 | COC(=O)C1=C(C)NC(C)=C(C(=O)OC(C)(C)CN(C)CCC(c2ccccc2)c2ccccc2)C1c1cccc([N+](=O)[O-])c1 (stereo not drawn) [Lercanidipine hydrochloride] | – | 1.4 | -1.5 | 2.45 | 1.89 | 2.19 | -0.84 | – | 1.84 | 0.32 | – | – | 0.24 | -0.22 | -0.42 | -0.32
4 | Cc1cc(C)nc(O)n1.O=C(Nc1ccc([N+](=O)[O-])cc1)Nc1ccc([N+](=O)[O-])cc1 [Nicarbazin] | – | -0.96 | – | -0.25 | -1.07 | -0.62 | -0.22 | -0.4 | -1.2 | -0.28 | -0.49 | – | -0.52 | -0.56 | 0.74 | 0.22
5 | Nc1nc(O)c2ncn(CCC(CO)CO)c2n1 [Penciclovir] | 12.4 ± 0.4 | – | 0.53 | 0.22 | -0.19 | 0.31 | 0.29 | 0.66 | -0.26 | -0.33 | -0.62 | – | -0.73 | -0.97 | – | 0.58
6 | COC(=O)Nc1nc2cc(C(=O)c3ccccc3)ccc2[nH]1 [Mebendazole] | – | 0.37 | – | 1.06 | 1.32 | 1.02 | – | 1.89 | 0.26 | -0.05 | 1.83 | 1.64 | – | 1.44 | -1.69 | 0.33
7 | COCC1=C(C(=O)OC(C)OC(=O)OC(C)C)N2C(=O)[C@@H](NC(=O)/C(=N\OC)c3csc(N)n3)[C@H]2SC1 (stereo partly drawn) [Cefpodoxime proxetil] | 12.25 ± 0.089 | -0.07 | 0.51 | -0.09 | 0.62 | 0.76 | 0.99 | – | -0.24 | 0.57 | -0.08 | – | 0.36 | 0.35 | -0.89 | 0.31
8 | CC[C@@H]1/C=C(\C)C[C@H](C)C[C@H](OC)[C@H]2O[C@@](O)(C(=O)C(=O)N3CCCC[C@H]3C(=O)O[C@H](/C(C)=C/[C@@H]3CC[C@@H](O)[C@H](OC)C3)[C@H](C)[C@@H](O)CC1=O)[C@H](C)C[C@@H]2OC [Ascomycin (FK520)] | 11.8 ± 0.18 | 0.1 | -0.06 | 1.96 | 1.39 | 1.4 | 1.75 | 0.63 | 2.56 | 2.5 | 1.57 | – | 2.23 | – | -1.94 | -0.23
9 | CN(C)CCC=C1c2ccccc2CCc2ccccc21 [Amitriptyline HCl] | 12.3 ± 0.27 | -0.56 | -0.21 | -0.87 | -0.17 | -0.99 | -0.28 | -0.92 | -0.48 | -1.03 | -1.26 | -0.75 | -0.91 | -0.81 | 0.95 | –
10 | COC(=O)C1=C(C)NC(C)=C(C(=O)OCCN2CCN(C(c3ccccc3)c3ccccc3)CC2)C1c1cccc([N+](=O)[O-])c1 (stereo not drawn) [Manidipine] | 12 ± 0.18 | 0.96 | – | 2.53 | 2.53 | 2.14 | – | -0.6 | 2.76 | 1.73 | – | 2.11 | 0.72 | 0.6 | -1.43 | -1.04
11 | CN1[C@@H]2CC[C@H]1C[C@@H](OC(=O)c1c[nH]c3ccccc13)C2 [Tropisetron] | – | 1.61 | -0.36 | 0.66 | 1.96 | 2.08 | 0.59 | 0.48 | – | 1.41 | – | – | 1.16 | 0.38 | -1.48 | 0.87
12 | COc1ccc(C2CNC(=O)C2)cc1OC1CCCC1 (stereo not drawn) [S- (+)-Rolipram] | – | -0.9 | -0.01 | -0.73 | -0.87 | – | -0.33 | -1.18 | -0.58 | -1.07 | -0.94 | -0.99 | -1.24 | -1.15 | – | -0.96
13 | C=C[C@]1(C)C[C@@H](OC(=O)CS[C@@H]2C[C@H]3CC[C@@H](C2)N3C)[C@]2(C)[C@H](C)CC[C@]3(CCC(=O)[C@H]32)[C@@H](C)[C@@H]1O [Retapamulin] | 12.42 ± 0.093 | -0.16 | 0.79 | -0.84 | 0.32 | -0.99 | 0.72 | 0.21 | -0.57 | 0.45 | -0.52 | – | – | 0.65 | -0.09 | 1.21
14 | CO/N=C(\C(=O)N[C@@H]1C(=O)N2C(C(=O)OCOC(=O)C(C)(C)C)=C(/C=C\c3scnc3C)CS[C@H]12)c1csc(N)n1 [Cefditoren Pivoxil] | 12.3 ± 0.23 | 1.38 | -0.88 | 0.56 | 1.47 | 1.45 | -0.64 | -0.06 | 1.56 | 0.74 | – | 0.78 | 1.12 | 0.48 | -0.6 | 0.07
15 | CC(C(=O)O)c1ccc2c(c1)Cc1cccnc1O2 (stereo not drawn) [Pranoprofen] | 12.56 ± 0.067 | -0.28 | 0.43 | -0.08 | -0.7 | 0.14 | 0.43 | -0.93 | -0.22 | -0.3 | – | 0.27 | -0.12 | -0.06 | 0.32 | -0.35
16 | C[C@@H](O)[C@H]1C(=O)N2C(C(=O)O)=C(SCCNC=N)C[C@H]12 [Imipenem] | 12.26 ± 0.071 | -1.04 | 0.59 | 0.19 | 0.19 | 0.44 | -0.46 | 1.18 | -0.18 | -0.62 | 0.25 | – | 0.35 | -0.14 | -0.79 | -0.16
